From PubChem BioAssay
The list is not random: actives were taken first. Their share in the collection is about 18%.
TGFb SMAD3 inh – TGF-b pathway inhibition. 410,000 tested, 1.2% active. HepG2 CAGA-GFP TGF-b/SMAD3 reporter, GFP fluorescence, 18 h; TGF-beta stimulated, 500 pg/mL final. Potency, µM (highest dose often 46.1 µM), for the others: at the top dose activity, negative = inhibition, hits mostly inhibitors; note: potency is the fitted concentration of half-maximal effect; % is set by controls: 0 for no effect and ±100 for the full control effect; nearly all actives have a fitted effect of over 65% in size
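Smad-responsive CAGA-GFP expression was quantified in HEPG2 cells exposed to compounds and 500 pg/mL final TGF-beta for 18 h at 37 degrees C; unstimulated wells defined full inhibition.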
DT40 TDP1 no CPT – qHTS for Inhibitors of human tyrosyl-DNA phosphodiesterase 1 (TDP1): qHTS in cells in absence of CPT; DT40 Tdp1-/- hTDP1 cells, no CPT, ATP luminescence, 48 h; Potency, µM (series often up to 46.2 µM), for inactives: top-dose activity change, negative = growth inhibition, hits mostly inhibitors; 420,000 tested, 15% active; AID 686978, 2013; note: potency is the fitted concentration of half-maximal effect; % is set by controls: 0 for no effect and ±100 for the full control effect; nearly all actives have a fitted effect of over 55% in size
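No-CPT arm: Tdp1-/-;hTDP1 DT40 cells (400/well) plus compounds, incubated ≥48 hr at 37 °C. Readout CellTiter-Glo luminescence.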
TDP1 cell CPT – DT40-hTDP1 cell growth loss with CPT; Potency, µM (doses to about 46.2 µM), without a hit: at the highest dose activity change, negative = growth inhibition, actives largely listed as inhibitors; AID 686979; 420,000 tested, 12% active; chicken DT40 Tdp1-/-;hTDP1 cells + 20 nM CPT, ATP luminescence, 48 h; note: potency is the fitted concentration of half-maximal effect; % is set by controls: 0 for no effect and ±100 for the full control effect; nearly all actives have a fitted effect of over 55% in size
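Chicken DT40 Tdp1-/- cells complemented with human TDP1, 400 cells/well, exposed to compounds plus 20 nM camptothecin for at least 48 h at 37 C; viability read as ATP content by CellTiter-Glo luminescence.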
IL1B secr inh – inflammasome signaling inhibition, IL-1 beta readout; 360,000 tested, 4.7% active; activity change, % at 57.5 µM; THP-1 LPS/ATP IL-1B secretion, AlphaLISA, 16 h; stronger effect = lower value; in the data active = activity change below about -50%; inconclusive = mostly about -30% to -49%; note: % is set by controls: 0 for no effect and ±100 for the full control effect
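Secreted IL-1B measured by AlphaLISA bead assay after 16 h compound exposure of THP-1 cells; compounds (final up to 57.5 uM) added 1 h before LPS (250 ng/mL) and ATP (1.25 mM) stimulation; lower signal means less secretion.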
HepG2 tox-1 – HepG2 cytotoxicity, counter-screen for TGF-b inhibitors | Potency, µM (doses to about 46.1 µM), inactives show at the highest dose activity change, negative = cytotoxicity, hits mostly cytotoxic | HepG2 CAGA-GFP viability, ATP luminescence, 18 h | AID 588856 | 410,000 tested, 0.76% active; note: potency is the fitted concentration of half-maximal effect
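CellTiter-Glo luminescence gave cytotoxicity after 18 hours at 37 degrees C. The cells were HepG2 CAGA-GFP in 1% FBS DMEM, stimulated with 500 pg/mL TGF-beta after compound addition. %Activity was normalised to no-cell wells (complete cell-killing) and DMSO (no toxicity), and curves were fitted and classified.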
TDP1 inh – inhibitors of human tyrosyl-DNA phosphodiesterase TDP1; Q9NUW8; Potency, µM (doses to about 130 µM), for inactives: at the highest dose activity change, negative = inhibition, hits mostly inhibitors; recombinant TDP1, AlphaScreen DNA substrate cleavage; 350,000 tested, 0.28% active; AID 485290; note: potency is the fitted concentration of half-maximal effect; % is set by controls: 0 for no effect and ±100 for the full control effect; nearly all actives have a fitted effect of over 40% in size
Target sequence (Q9NUW8 whole entry, looked up): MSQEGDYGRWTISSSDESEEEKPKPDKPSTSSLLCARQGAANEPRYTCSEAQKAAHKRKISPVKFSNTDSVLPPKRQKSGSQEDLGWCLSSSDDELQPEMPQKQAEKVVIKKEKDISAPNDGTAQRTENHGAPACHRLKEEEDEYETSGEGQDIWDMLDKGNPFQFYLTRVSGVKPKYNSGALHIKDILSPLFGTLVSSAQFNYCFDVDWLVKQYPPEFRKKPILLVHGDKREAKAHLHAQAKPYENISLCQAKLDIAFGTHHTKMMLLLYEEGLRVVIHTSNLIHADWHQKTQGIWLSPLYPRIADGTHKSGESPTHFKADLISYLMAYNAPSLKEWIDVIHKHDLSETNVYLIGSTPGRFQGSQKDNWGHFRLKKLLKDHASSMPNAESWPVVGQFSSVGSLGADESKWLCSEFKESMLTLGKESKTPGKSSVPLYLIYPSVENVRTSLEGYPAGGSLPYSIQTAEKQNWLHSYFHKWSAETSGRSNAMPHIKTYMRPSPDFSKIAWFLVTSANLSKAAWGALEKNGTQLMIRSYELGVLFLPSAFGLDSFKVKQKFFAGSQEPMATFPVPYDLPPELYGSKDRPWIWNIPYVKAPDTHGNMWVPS
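Enzyme-compound mixtures sat 15 min at room temperature, followed by a 5 min reaction with 15 nM final substrate and 10 min with AlphaScreen beads. Recombinant human Tdp1 was used at 1 nM final.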
TGFb CAGA inh – confirmation of TGF-b signaling inhibitors in HepG2 reporter cells. shares compounds with TGFb SMAD3 inh. HepG2 CAGA-GFP TGF-b reporter, GFP fluorescence, 18 h; cells stimulated with TGF-beta, 500 pg/mL. Potency, µM (top dose mostly 46.1 µM), inactives show at the highest dose activity, negative = inhibition, hits mostly inhibitors. 1,600 tested, 63% active; note: potency is the fitted concentration of half-maximal effect; % is set by controls: 0 for no effect and ±100 for the full control effect; nearly all actives have a fitted effect of over 65% in size
HepG2 tox-2 – counter-screen for TGF-b inhibitors: cytotoxicity in HepG2 cells | shares compounds with TGFb SMAD3 inh | HepG2 CAGA-GFP viability, ATP luminescence, 18 h; cells stimulated with TGF-beta, 500 pg/mL | Potency, µM (titrated, usually from 46.1 µM), inactives show at the highest dose activity, negative = cytotoxicity, actives largely listed as inhibitors | 1,600 tested, 27% active; note: potency is the fitted concentration of half-maximal effect; % is set by controls: 0 for no effect and ±100 for the full control effect; nearly all actives have a fitted effect of over 70% in size
CCL64 TGFb inh – orthogonal confirmation of TGF-b inhibitors in CCL64 cells. shares compounds with TGFb SMAD3 inh. CCL64 CAGA-GFP reporter, TGF-b stimulated, GFP fluorescence, 18 h. Potency, µM (top dose mostly 46.1 µM), for the others: at the highest dose activity, negative = inhibition, usual class: inhibitors. 1,600 tested, 41% active; note: potency is the fitted concentration of half-maximal effect; nearly all actives have a fitted effect of over 65% in size
TGFb COP inh – TGF-b inhibition validated with COP promoter; 1,600 tested, 3% active; Potency, µM (top dose mostly 46.1 µM), for inactives: at the highest dose activity, negative = inhibition, most hits filed as inhibitors; HepG2 COP-GFP TGF-b reporter, GFP fluorescence, 18 h; cells stimulated by added recombinant TGF-beta; shares compounds with TGFb SMAD3 inh; AID 720537; note: potency is the fitted concentration of half-maximal effect; nearly all actives have a fitted effect of over 70% in size
Active calls of the source: *; ? = inconclusive; . = no result given; [ ] = dose if it differs, or a comment. Unless noted, calls come from the whole dose curve; as a rule, active = well fitted curve in the direction sought with a large enough effect; inconclusive = small, poorly fitted or top-dose-only effect, or another doubt; inactive = no such curve, though single readings can be large; an effect the other way counts as inactive or inconclusive.

SMILES	TGFb SMAD3 inh	DT40 TDP1 no CPT	TDP1 cell CPT	IL1B secr inh	HepG2 tox-1	TDP1 inh	TGFb CAGA inh	HepG2 tox-2	CCL64 TGFb inh	TGFb COP inh
Cc1cc(Nc2ccccc2)nc(NCc2ccccc2)n1	10µM*	4.1µM*	8.2µM*	-88*	-55%	0%	4%	?	15µM*	63%
CCOc1ccc(-n2cc(C(=O)c3cc(Cl)ccc3O)cc(C#N)c2=O)cc1	13µM*	-13%	-6%	15	-22%	3%	-81%	?	?	53%
Cc1ccc(C2=CC(c3ccccc3C)n3c(nc4ccccc43)N2)cc1 (centres undefined)	?	?	?	.	-35%	9%	.	.	.	.
CCC1(OC(=O)CN(C)C)C(=O)OCc2c1cc1n(c2=O)Cc2cc3c(N)cccc3nc2-1 (centres undefined)	3.2µM*	0.18µM*	0.16µM*	-97*	3%	.	5.8µM*	1.8µM*	?	16%
O=C(COC(=O)c1ccccc1Cl)NCc1ccco1	3%	2%	0%	23	-1%	-17%	.	.	.	.
COc1ccc(Cn2ccc3nc(C)c(C(=O)NCc4ccc(SC)cc4)cc3c2=O)cc1	1%	?	-4%	.	0%	5%	.	.	.	.
CC(C)(C)OC(=O)N1CCC(NC(=O)c2[nH]cnc2C(=O)Nc2ccccc2)CC1	13µM*	?	?	-4	6%	1%	?	?	?	22%
CC(C)C[C@H]1CN=C(Nc2ccccc2)N1CCc1cccc(F)c1	7.1µM*	?	10µM*	-52*	-26%	-6%	5.8µM*	?	13µM*	54%
COc1cccc(N2CCN(c3ccc4nnc(CCC(=O)Nc5ccc(F)cc5)n4n3)CC2)c1	13%	?	6%	20	2%	5%	.	.	.	.
Cc1nn2c(=O)cc(COC(=O)c3ccc(C(C)(C)C)cc3)nc2s1	-9%	?	-28%	.	-2%	10%	.	.	.	.
COc1ccc(-c2cc(CNC(=O)CN(C)Cc3ccccc3)on2)cc1	?	?	-23%	-1	-9%	4%	.	.	.	.
CCCCCOC(=O)c1[nH]c2c(c1C)C(=O)CC(c1ccco1)C2 (centres undefined)	0.79µM*	0.16µM*	0.18µM*	79	-6%	-1%	1.2µM*	-2%	0.23µM*	-13%
N=c1n(Cc2ccccc2Cl)c2ccccc2n1CC(O)c1ccco1 (centres undefined)	?	?	-27%	-4	-7%	1%	.	.	.	.
CCCOc1ccc(C(=O)Nc2ccc(NC(=O)c3cccc(Cl)c3)cc2)cc1	-4%	-22%	-10%	.	22%	4%[12.3 µM]	.	.	.	.
N#C/C(=C(/O)COc1ccccc1)c1nc2ccccc2s1	?	?	-17%	8	-25%	5%	.	.	.	.
CC1=C2[C@@H]([C@H](C)CC[C@H]2/C=C(\C)C(=O)O)[C@H](O)C1	.	.	.	.	.	11%	.	.	.	.
O=C(NCCc1cccs1)C1CC(c2ccccc2F)=NO1 (centres undefined)	?	-15%	-23%	-2	3%	4%	-2%	7%	1%	1%
Cc1ccc(C(=O)C2CCN(CC(=O)Nc3nc(C)cs3)CC2)cc1	?	16µM*	21µM*	-3	-1%	3%	18µM*	-13%	5%	0%
CCCNC(=O)c1oc2ccc3c(c2c1C)C(O)CC(C)(C)O3 (centres undefined)	14%	6%	-17%	-11	6%	.	.	.	.	.
O=C(c1cc(-c2ccc(Br)cc2)nc2ccccc12)N1CCN(c2ccccc2O)CC1	11µM*	?	?	-62*	-2%	2%	6.5µM*	?	?	2%
OC[C@@H]1CN(Cc2ccc(F)cc2)C[C@H](n2cnc3c(NC4CC4)ncnc32)O1	25%	-30%	?	-5	1%	.	.	.	.	.
Cn1c(=O)c2sccc2n2c(CCC(=O)NCc3ccc(Cl)cc3)nnc12	-1%	?	?	.	4%	1%	.	.	.	.
Cc1cc(C(=O)NC2CCCC2)c2ccccc2n1	15%	8%	22%	2	-11%	.	.	.	.	.
CC1(C)Cc2ccccc2C(NNC(=O)c2ccccc2)=N1	-1%	-22%	-4%	-11	-20%	3%	.	.	.	.
C=CCC[C@@H](Cc1ccc(F)cc1)C(=O)OC[C@@H](Cc1c[nH]c2ccccc12)NC(=O)[C@H](CC=C)CC(=O)N[C@H](CO)Cc1ccccc1	?	?	?	91	-80%	2%	.	.	.	.
COc1ccc(-c2nc(-c3ccc4c(c3)OCO4)[nH]c2-c2ccc(OC)cc2)cc1	-4%	?	?	?	-41%	-5%	23µM*	?	26µM*	63%
CNC1=C(Br)C(=O)c2ccncc2C1=O	.	.	.	.	.	1%	.	.	.	.
NC(=S)N/N=C\c1c(OCc2ccccc2Cl)ccc2ccccc12	6.3µM*	?	6.5µM*	-19	-5%	6%	5.8µM*	?	8.2µM*	34%
